# The sample as a whole holds a higher share of hits than the screen did.
# Pf Dd2 growth – blocks in vitro growth of P. falciparum Dd2. 120,000 tested, 4.3% active. Potency, µM (highest dose often 28.9 µM), for inactives: at the top dose activity, negative = inhibition, actives largely listed as inhibitors. P. falciparum Dd2 growth, SYBR Green, 72 h; active means well fitted inhibition curve with a large enough effect;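 further: plate controls were DMSO vehicle for no effect and reference drug for full effect; nearly all actives have a fitted effect of over 65% in size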
#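 Infected erythrocytes (Dd2, 0.3% parasitemia, 2.5% hematocrit final) are added to compound in RPMI-1640/Albumax II medium, grown 72 h at 37C in low oxygen, then lysed with saponin/Triton-X containing SYBR Green and read by fluorescence.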
# An asterisk follows results filed as active; i = inactive; [ ] = remark or other dose. Potency means the concentration at half of the fitted maximal effect.
SMILES,Pf Dd2 growth
COc1cccc([S+](=O)([O-])N2CCC(c3nnc4n3C(C(=O)O)CC4)CC2)c1 (stereo unspecified),14%
CN(C)C(=O)C1CN(C(=O)c2ccccc2OC(F)(F)F)CC12CCOCC2 (stereo unspecified),5%
COc1ccc2nc(CNC(=O)C3CCN(C(=O)C4CCC4)CC3)[nH]c2c1,-2%
COc1ccc(NC(=O)CSC2=Nc3ccccc3C3=NC(CCC(=O)NCc4ccc(F)cc4)C(=O)N23)cc1Cl (stereo unspecified),11µM*
Cc1nc2ccccc2n1CCc1nc2c3ccccc3nc(SCC(=O)Nc3cccc(C(F)(F)F)c3)n2n1,i
O=C(NCCN1CCCCC1)c1ccc(Cn2c(SCc3cccc(F)c3)nc3cccnc32)cc1,7.9µM*
Cc1ccccc1C(=O)N1CCc2nc3cc[nH]n3c(=O)c2C1,i[5.79 µM]
O=[S+]1([O-])NCC2(CCN(Cc3ccc(F)cc3)C2)Oc2ccncc21 (stereo unspecified),-18%
COc1cccc(C2C(C(=O)Nc3ccc(Cl)cc3)=C(C)Nc3c(C(=O)Nc4ccccc4)cnn32)c1OC (stereo unspecified),13µM*
CC(C)c1noc(-c2cn(C3CCN(C(=O)c4ccc(F)c(F)c4)C3)nn2)n1 (stereo unspecified),44%
O=C(O)C[C@@H]1CCN(C(=O)C2CCCC2)C[C@@H]1CCN(CCN1CCOCC1)c1ccccc1,-13%
OCC1(Cc2ccc(Cl)cc2)CCNCC1,-19%
COc1ccccc1C(=O)N1CCCN(C)c2ccccc21,-12%
COCc1noc([C@@H]2CN(Cc3ccoc3)C[C@H]2COC)n1,7%
O=C(Nc1ccc(Br)c(F)c1)c1cnc(-c2ccccc2)nc1-c1ccncc1,-15%
CCc1ccccc1NC(=O)c1ccc2c(c1)N(Cc1cc(C)ccc1C)C(=O)c1ccccc1S2(=O)=O,7.1µM*
Cc1cccc(-c2ccc3c(c2)C(=O)N2CC[C@H](NC(=O)NC(C)C)C[C@H]2C(=O)N3)c1C,-4%[44.1 µM]
COc1ccccc1Cn1cc(C(=O)c2ccccc2)c(=O)c2cc(OC)c(OC)cc21,2.5µM*
N#CC1=C(N)N(c2ccc(Cl)cc2)C2=C(C(=O)CCC2)C1c1cc(CN2CCOCC2)cs1 (stereo unspecified),13µM*
COc1ccccc1CNS(=O)(=O)c1cc(Br)cc2c1N(C(=O)C1CC1)CC2,1%
Cc1csc(NC(=O)C2CC(=O)N(c3n[nH]c4cc(Br)ccc34)C2)n1 (stereo unspecified),-26%
CCC1(N2CCN(C(=O)c3ccncc3)CC2)CCN(CCC(C)C)C1 (stereo unspecified),-17%
OCc1ccc(CNC2(Cc3cc(COc4ccccc4)on3)COC2)o1,-29%[44.1 µM]
O=C(Cn1c(=O)c2c(n1Cc1ccccc1)CN(Cc1ccccc1)CC2)NCc1cccc(Cl)c1,i
O=C(c1ccc(F)cc1)N1CCC2(CC1)CC(N(Cc1ccccc1)C1CC1)CCO2 (stereo unspecified),-10%
SMILES,Pf Dd2 growth
O=C(NCCCN1CCCCCC1)c1ccc(CC2CCN(C(=O)C3CC3)CC2)cc1,i
COCc1nc(-c2ccc(OC3CN(Cc4cccs4)C3)cc2)no1,-5%
Cc1cc(C)c(-c2n[nH]c3c2C(c2ccccc2F)N(Cc2ccco2)C3=O)c(O)c1 (stereo unspecified),4µM*
COC(=O)[C@@H]1Cc2c([nH]c3ccccc23)[C@H]2C[C@@H](NCCNC(C)=O)C[C@@H](c3ccccc3F)N21,-7%
COc1cccc(CN2CCCC(O)(CN3CCC4(CC3)OCCO4)C2=O)c1 (stereo unspecified),i
COc1ccc(Cl)cc1NC(=O)CN1C(=O)NC2(CCCCC2)C1=O,i
CC1CCN(c2ccc(CNC(=O)CC3=C4CCCCC4N(C)C3=O)cc2)CC1 (stereo unspecified),10µM*
COCCn1ncc(N2CCC(NC(=O)C3CCCCC3)CC2)cc1=O,6%
COC[C@@H]1CN(C(=O)c2ccc3ncccc3c2)C[C@H]1c1ccncc1,-2%
O=C(O)C[C@@H]1CCN(C(=O)c2cccs2)C[C@@H]1CCN1CCN(c2cccc(C(F)(F)F)c2)CC1,-48%
COC[C@@H]1CN(C(=O)CC2=CCCCC2)C[C@H]1c1nc(C2CC2)no1,0%
O=C(Nc1ccc(F)c(Cl)c1)N1CCC2(CC1)SCC(=O)N2Cc1ccco1,-22%
O=C(NC1CCCCC1)C1CN(C(=O)c2cccc(Br)c2)CC12CCOCC2 (stereo unspecified),-16%
CC1CCN(C(=O)[C@@H](C)C2CC[C@@]3(C)CC[C@H](NC(=O)c4cnccn4)[C@@H](C)[C@@H]3[C@H]2O)CC1 (stereo partly specified),-25%
COC(=O)c1ccc2nc(C[C@@H]3C[C@@H](C(C)C)[C@H](CN)C=C3C)[nH]c2c1,-16%[44.1 µM]
Cc1nnc(N2CCC(CO)(CN3CCCC3)CC2)c2ccccc12,i
NC(=O)C1CCN(CC[C@H]2CN(C(=O)c3ccc(C(F)(F)F)cc3)CC[C@H]2CC(=O)O)CC1,22%
O=C(CC1COCCN1)N1CCC2(CCC(=O)N(CCCn3ccnc3)C2)CC1 (stereo unspecified),-4%
O=C(N[C@H]1C[C@@H]2C(=O)N[C@H]3CCN(C(=O)C4CCCC4)[C@@H]3C(=O)N2C1)c1cccs1,-10%[44.1 µM]
COc1ccc(CCN2C(=O)N(c3ccccc3)C(=O)C2CC(=O)Nc2ccccc2)cc1 (stereo unspecified),i
COc1ccccc1C(=O)N1CCC2(CC1)CC(=O)c1ccc(Cl)cc1O2,-18%
Cc1ccc2c(n1)N(C)[C@H](CO)CCN(Cc1cn(C)c3ccccc13)C2,11µM*
C[C@@H]1CNC[C@H]1c1nc(-c2ccncc2)no1,i[5.79 µM]
CN(C)C[C@@H]1CN(S(C)(=O)=O)C[C@H]1NC(=O)CCCc1ccccc1,12%
Cc1ccccc1[C@H]1[C@@H](C(=O)N(C)Cc2cccnc2)C[C@@](C)(C(=O)O)N1C,6%
SMILES,Pf Dd2 growth
COc1ccc(-n2cnc3cccnc32)cc1OC,-6%[44.1 µM]
CNCc1ccccc1C(F)(F)F,50%[44.1 µM]
CC(C)(C)C1CCc2c(sc(NC(=O)c3cc(-c4ccc(F)cc4)on3)c2C#N)C1 (stereo unspecified),33%
CCOc1ccccc1CNC(=O)c1cccc2c1CCN2C(=O)CC,10µM*
Cc1sc2cc(C(=O)NCc3cccnc3)[nH]c2c1CN1CCCCC1,i
CC(=O)NC1(C)CCN(Cc2cnc(-c3cccc(N(C)C)c3)s2)CC1,12%[44.1 µM]
CCc1cccc(OCC(=O)c2ccc3c(c2)N(CC(=O)NCCCOC)C(=O)CO3)c1,i
Cc1c(-c2cccc(NC(=O)Nc3ccc(Cl)cc3)c2)nc2ncccn12,-24%
COCCN1CCCC2(CCN(C(=O)CN3C(=O)CNC3=O)C2)C1=O (stereo unspecified),-10%
CCCS(=O)(=O)N[C@H]1C[C@@H](c2nc(-c3ccc4c(c3)OCO4)no2)N(C)C1,i
CC1CCN(C(=O)CSc2nc(-c3ccc(C(C)C)cc3)no2)CC1,0.89µM*
COc1ccc(C2(C(=O)N3CCc4ccccc4C3)CCOCC2)cc1,-8%
COc1ccc2nc3n(c2c1)[C@@H](CNS(=O)(=O)c1ccccc1)COC3,8.9µM*
COc1cccc(-c2nnnn2[C@H]2CO[C@H]3[C@@H]2OC[C@@H]3NC(=O)CC2(CC(=O)O)CCCC2)c1,39%
Cc1ccc(Cn2c(C3CCN(C(=O)c4cccs4)CC3)n[nH]c2=O)cc1,6%

# Source: PubChem BioAssay
